Data on 69 compounds can be found in PubChem BioAssay AID686979 (National Center for Advancing Translational Sciences (NCATS), 2013).

The structures appear in SMILES notation. In all, about 420,000 compounds went through this assay and about 50,000 (12%) were called active. About 26% were inconclusive and are not listed. The entries come from a sample that favours actives as a whole. A call without a number means that no potency is given here. Unmarked numbers belong to inactive results. Calls follow the shape of the dose curve; as a rule, active = well fitted inhibition curve with a large enough effect; inconclusive = small, poorly fitted or top-dose-only effect; inactive = flat fitted curve, though single readings scatter.
Potency is read from the fitted curve at half-maximal effect.

The nature of this test: qHTS for Inhibitors of human tyrosyl-DNA phosphodiesterase 1 (TDP1): qHTS in cells in presence of CPT. Also: nearly all actives have a fitted effect of over 55% in size. The settings on record: chicken DT40 Tdp1-/-;hTDP1 cells + 20 nM CPT, ATP luminescence, 48 h; series mostly up to 46.2 µM. The procedure, abridged: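 Cell growth measured by CellTiter-Glo luminescence after a minimum 48 h, 37 C compound exposure with 20 nM CPT in Tdp1-knockout DT40 cells stably expressing hTDP1, seeded 400/well; qHTS titration format.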
In general terms: Quantitative high-throughput screening tests each substance at several concentrations.
As for `CC1=NN(C(=O)c2ccc(Br)cc2)C(O)(c2ccccc2)C1` (centres undefined), the Potency entry was “inactive”.
For `O=C(OCc1ccccc1)c1ccc(O)cc1`, the Potency result is “inactive”.
Take `CCOC(=O)N1CCN(Cc2ccc3c(c2)CN(C(=O)c2cccc(-n4cccn4)c2)CCO3)CC1`: the activity change, negative = growth inhibition is -11.3% [at 9.04 µM].
`CCc1nc2cc(C(=O)NCC3CCS(=O)(=O)C3)cc(NC(=O)c3ccccc3OC)c2n1C` (centres undefined): the activity change, negative = growth inhibition is 6.63% [at 9.04 µM].
As to `Cc1ccc(C)c(NC(=O)C(c2ccccc2)N2CCN(CC(=O)NC3CC3)CC2)c1` (centres undefined), the Potency entry is “inactive”.
On the same count and under the same terms, in the case of `COc1cc(C)nc(N2CCCC(C(=O)NCC(C)C)C2)n1` (centres undefined) it was “inactive”; in that of `Clc1cccc(N=C2NN=C(c3ccc4c(c3)OCCO4)CS2)c1`, 20.6 µM (active); in that of `CSc1ncnc2c1ncn2CCCNCc1cccs1`, “inactive”.
Regarding `CC(C#N)OC(=O)c1cccnc1SCC(=O)Nc1ccc2c(c1)OCO2` (centres undefined), the Potency entry is “inactive”.
The same measure, in the same setting: in the case of `Oc1ccc(-c2nnc(Nc3ccccc3)c3ccccc23)cc1` it was “inactive”.
Still for that read-out and setting: the value for `COc1ccc(CNc2ncncc2-c2ccccc2C)c(OC)c1` was “inactive”; that for `COc1ccc(NC(=O)NCc2ccc3c(c2)OCO3)c(OC)c1` was “inactive”; that for `O=C(OCc1nc2ccccc2[nH]1)C1CCCCC1` was “inactive”.
Take `CC1CCCN(C(C(=O)Nc2ccc(C(C)C)cc2)c2ccc3c(c2)OCO3)C1` (centres undefined): the Potency was 18.4 µM (active).
Same read-out and setting: in the case of `COc1cc2c(cc1NC(=O)CN1CCN(S(=O)(=O)c3ccc(F)cc3)CC1)oc1ccccc12` it was “inactive”; in that of `COC(=O)COc1ccc(S(=O)(=O)Nc2ccc(NC(C)=O)cc2)cc1`, “inactive”; in that of `Cc1nn(C(C)CC(=O)O)c(C)c1C` (centres undefined), “inactive”.
Regarding `CN(Cc1cc2cc(F)ccc2[nH]1)Cc1nc(-c2cnccn2)no1`, the Potency result is “inactive”.
For `O=C(Cc1cccc2ccccc12)NCCC1=CCCCC1`, the Potency entry is “inactive”.
Still for that read-out and setting: in the case of `CCCCN(CC)C(=S)Nc1ccc2nc3n(c(=O)c2c1)CCCCC3` it was “inactive”; in that of `O=C(NCCCN1CCCC1=O)c1cccc(S(=O)(=O)NCc2ccccc2)c1`, “inactive”.
Still for that read-out and setting: in the case of `CCOC(=O)C1(CCOc2ccccc2)CCN(Cc2cc(OC)cc(OC)c2)CC1` it was 25.9 µM (active); in that of `CCOC(=O)CSc1nnc(-c2cccc(Br)c2)o1`, “inactive”.
The same measure, in the same setting: in the case of `CCCNC(=O)C(=O)Nc1cc2c3c(c1)CCC(=O)N3CCC2` it was “inactive”; in that of `Cc1cc(C)cc(NC(=O)NCc2ccccn2)c1`, “inactive”.
For the compound `CC(NC(=O)CCCC1CCCCC1)c1ccc(S(N)(=O)=O)cc1` (centres undefined), the Potency entry is “inactive”.
For the compound `COc1ccccc1CNC(=O)C1CCN(S(=O)(=O)c2ccc3c(c2)OCCO3)CC1`, the Potency result is “inactive”.
On the same count and under the same terms, in the case of `COc1ccc(NC(=O)CCCN2C(=O)CCn3nc(-c4cn(C)c5ccccc45)cc32)cc1OC` it was 18.4 µM (active); in that of `COc1ccc(C(=O)Oc2ccc(-c3nnco3)cc2)cc1S(=O)(=O)N1CCOCC1`, “inactive”.
The same measure, in the same setting: in the case of `CC(=O)Nc1ccc(Nc2ncnc3c2nnn3Cc2ccccc2Cl)cc1` it was “inactive”.
Still for that read-out and setting: the value for `COc1ccc(NS(=O)(=O)c2ccc(NC(=O)c3ccc(N(C)S(C)(=O)=O)cc3)cc2)cc1` was 8.2 µM (active).
On to `CCOc1ccc(S(=O)(=O)N2CCC(c3ccccc3)CC2)cc1C(=O)O`, for which the Potency result is “inactive”.
Same read-out and setting: in the case of `O=C(CNS(=O)(=O)c1ccc(Br)s1)N1CCN(C(=O)c2ccco2)CC1` it was “inactive”.
`COc1cc2ccccc2cc1C(=O)Nc1ccncc1`: the Potency result is “inactive”.
`CCOC(=O)c1nc(C)n(-c2ccc(Cl)cc2Cl)n1`: the Potency result is “inactive”.
For `CC1(C)CC(=O)C(CC(=O)N2CCC(Cc3ccccc3)CC2)C(=O)C1`, the Potency result was “inactive”.
Still for that read-out and setting: the value for `COc1cc(NC(=O)c2ccc(-c3csc(C)n3)cc2)c(OC)cc1Cl` was “inactive”.
With `Cc1ccc(S(=O)(=O)N(Cc2cc3ccccc3[nH]c2=O)CC2CCCO2)cc1` (centres undefined), the Potency result was “inactive”.
Same read-out and setting: the value for `O=S1(=O)CCO[C@H]2Cc3ccccc3[C@H]2N1Cc1ccccc1` was “inactive”.
On the same count and under the same terms, in the case of `Cc1nn(Cc2ccc(F)cc2)c(C)c1NC(=O)c1cccnc1Cl` it was “inactive”.
The same measure, in the same setting: the value for `CC(=O)c1c(C)c[nH]c1C` was 23.1 µM (active); that for `O=C(COc1cccnc1[N+](=O)[O-])Nc1ccc(Cl)cc1F` was “inactive”.
With `C/[N+]([O-])=C\c1ccc([N+](=O)[O-])o1`, the Potency was 25.9 µM (active).
Consider `Cc1cccc(NC(=O)Cn2cc(C(=O)c3ccco3)c3ccccc32)c1`, for which the Potency is 18.4 µM (active).
Same read-out and setting: in the case of `COc1ccc(CCNC(=O)CS(=O)(=O)Cc2nc(-c3ccc(C)cc3)oc2C)cc1OC` it was “inactive”.
Regarding `Cc1ccc(S(=O)(=O)N2CCCCC2)cc1NC(=O)CCNC(=O)c1ccccc1Cl`, the Potency entry was “inactive”.
The same measure, in the same setting: the value for `CCOC(=O)C1CCN(S(=O)(=O)c2ccc3c(c2)N(C)C(=O)CC(=O)N3C)CC1` was “inactive”.
Take `CC(=O)Nc1nonc1-c1nc2ccccc2n1Cc1ccccn1`: the Potency result was “inactive”.
In the case of `CS(=O)(=O)N(CC(=O)N1CCc2ccccc2C1)c1ccc(Br)cc1`, the Potency entry was “inactive”.
For `Cc1cccc(C)c1NC(=O)CNC(=O)C1CCCC1`, the Potency entry was “inactive”.
On the same count and under the same terms, in the case of `CCC1(CC)Cc2ccccc2-c2nc3ccccc3c(=O)n21` it was 18.4 µM (active).
On the same count and under the same terms, the value for `Cc1ccc(C)c(NC(=O)CCC(=O)N/N=C2/CC(=O)CC(C)(C)C2)c1` was “inactive”; that for `CCC1([N+](=O)[O-])COC(c2ccc(C)cc2)OC1` (centres undefined) was “inactive”.
Consider `COc1ccc(CS(=O)/C(Cl)=C(/Cl)C(=O)Nc2ccc(OC)nc2)cc1` (centres undefined), for which the Potency was 0.0184 µM (active).
Same read-out and setting: the value for `COc1ccccc1NC(=O)COC(=O)c1ccccc1SCC(=O)N1CCCC1` was “inactive”; that for `OC(c1ccc(Cl)cc1)C(CN1CCOCC1)c1ccccc1` (centres undefined) was “inactive”; that for `O=C1CCC[C@@H]2C[C@@]3(C[C@@H]4CCN1[C@H]24)Nc1ccccc1NC3=NCc1ccccc1` was “inactive”.
The same measure, in the same setting: in the case of `CSc1ccc(/C=N/NC(=O)c2cccc(Cl)c2)cc1` it was “inactive”; in that of `CCCCc1nc(NCc2ccccc2)c(C#N)c2c1CCCC2`, “inactive”; in that of `Cc1ccccc1OCC(=O)Nc1ccc(N2CCN(C(=O)C(C)C)CC2)c(Cl)c1`, 13 µM (active).
Same read-out and setting: the value for `CC(C)(C)OC(=O)NCCCCCC(=O)N/N=C/c1coc2ccccc2c1=O` was “inactive”.
In the case of `CCOc1ncccc1C(=O)OCC(=O)N1c2ccccc2CC1C` (centres undefined), the Potency entry is “inactive”.
On the same count and under the same terms, in the case of `Cc1ccc(CN2CCN(/N=C/c3cccnc3)CC2)c(C)c1` it was “inactive”.
Still for that read-out and setting: in the case of `Cc1nn(C)c(C)c1S(=O)(=O)N1CCC(CO)(Cc2ccc(Cl)cc2)CC1` it was “inactive”.
Still for that read-out and setting: in the case of `COc1ccc(NC(=O)CSc2nnc(C3CC3)n2C)cc1S(=O)(=O)N1CCCCC1` it was “inactive”; in that of `CN(CC(=O)NCCc1ccc(S(N)(=O)=O)cc1)CC(=O)Nc1ccc(F)c(F)c1F`, “inactive”; in that of `Cc1ccc2nc(/C(C#N)=C/c3ccc(-c4ccc(C(=O)OC(C)C)cc4)o3)[nH]c2c1`, 7.31 µM (active).
In the case of `COc1cc(-c2nc(S(=O)(=O)c3ccc(Cl)cc3)c(N(C)C)o2)cc(OC)c1OC`, the Potency result was “inactive”.
The same measure, in the same setting: in the case of `Nc1ccccc1Sc1cc(Cl)nnc1Cl` it was “inactive”.
